Results filed as inconclusive are left out. Activity calls are given as the source filed them. Unless noted, the call rests on the fitted dose curve; in most records, active means well fitted curve in the direction sought with a large enough effect; inconclusive means small, poorly fitted or top-dose-only effect, or another doubt; inactive means no such curve, though single readings can be large; an effect the other way counts as inactive or inconclusive.

Assay [1] deals with Luciferin 4-monooxygenase (Photinus pyralis) (UniProt P08659). Put plainly: Biochemical firefly luciferase enzyme assay for NPC (AID 624030).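 Further: purified P. pyralis luciferase at 10 nM with luciferin and ATP substrate; nearly all actives have a fitted effect of over 70% in size.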 The procedure, abridged:
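Counter-screen for direct inhibition of the luciferase enzyme by approved-drug library compounds, run at 10 nM enzyme in 50 mM Tris acetate (final). Luminescence was read within 5 min of enzyme-buffer addition and normalized to PTC124 versus DMSO (0%).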

A short description of assay [2]: S16 Schwann cell viability assay (CellTiter-Glo assay) (AID 624031).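 Further: cellular ATP luminescence as a viability measure; nearly all actives have a fitted effect of over 70% in size.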 In short, it runs like this:
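Untransfected S16 rat Schwann cells; compound 24 h, 37 °C/5% CO2; CellTiter-Glo ATP luminescence. % activity vs no-cell wells and DMSO controls (0%); concentration-effect curves classed by r2, response magnitude, activity.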
(Cellular ATP, detected with luciferase, serves as a proxy for viable cell number.)

The nature of assay [3]: S16 Schwann cell PMP22 intronic element beta-lactamase assay (AID 624044; calls by dose curve; further: nearly all actives have a fitted effect of over 15% in size; further: potency means the concentration at half of the fitted maximal effect). Conditions: S16 rat Schwann cells, PMP22 element beta-lactamase FRET, 24 h; ratio activity, negative = inhibition: at 38.3 µM (top of the series). The procedure, abridged:
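Rat S16 Schwann cells with beta-Lac driven by a PMP22 intronic element, compound-treated 24 h at 37 °C. LiveBLAzer FRET B/G read: 460 nm normalized to potassium clavulanate vs DMSO; 535 nm FRET as viability; concentration-effect curves classified.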

Assay [4] deals with 7G8. The assay is described as follows: qHTS profiling for inhibitors of Plasmodium falciparum proliferation (AID 504749). Further: nearly all actives have a fitted effect of over 60% in size. Further: potency means the concentration at half of the fitted maximal effect. The following applies: P. falciparum in erythrocytes, SYBR Green DNA, 72 h; series mostly up to 28.7 µM. The procedure, abridged:
(§1)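 Parasite proliferation within erythrocytes, 72 h exposure. Endpoint: SYBR Green I fluorescence after overnight lysis at room temperature. Controls: 0.29 uM artemisinin, DMSO.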
In general terms: In qHTS, concentration-response curves come from the screen itself.

Assay [5] relates to ATS95. Described as above. Conditions: P. falciparum in erythrocytes, SYBR Green DNA, 72 h; series mostly up to 28.7 µM. In short, it runs like this: as §1
For assay [6], the system named is CP215. The assay is described as above. Conditions: P. falciparum in erythrocytes, SYBR Green DNA, 72 h; series mostly up to 28.7 µM. The procedure, abridged:
as §1

The subject of assay [7] is CP260. Described as above. Conditions: P. falciparum in erythrocytes, SYBR Green DNA, 72 h; series mostly up to 28.7 µM. In short, it runs like this: as §1
The subject of assay [8] is CP291. The description is as above. The following applies: P. falciparum in erythrocytes, SYBR Green DNA, 72 h; series mostly up to 28.7 µM. In short, it runs like this:
as §1

Assay [9] deals with CP297. Described as above. Conditions: P. falciparum in erythrocytes, SYBR Green DNA, 72 h; series mostly up to 28.7 µM. In short, it runs like this:
as §1

Assay [10] concerns CP335. Described as above. The following applies: P. falciparum in erythrocytes, SYBR Green DNA, 72 h; series mostly up to 28.7 µM. The procedure, abridged: as §1
Assay [11] relates to DIV17. The assay is described as above. The following applies: P. falciparum in erythrocytes, SYBR Green DNA, 72 h; series mostly up to 28.7 µM. The procedure, abridged: as §1
Assay [12] relates to GB4. The description is as above. Conditions: P. falciparum in erythrocytes, SYBR Green DNA, 72 h; series mostly up to 28.7 µM. In short, it runs like this:
as §1

In assay [13] the test system is P93_24. The description is as above. The following applies: P. falciparum in erythrocytes, SYBR Green DNA, 72 h; series mostly up to 28.7 µM. The procedure, abridged:
as §1

The subject of assay [14] is PC15. The description is as above. The following applies: P. falciparum in erythrocytes, SYBR Green DNA, 72 h; series mostly up to 28.7 µM. In short, it runs like this:
as §1

Assay [15] relates to PC26. Described as above. The following applies: P. falciparum in erythrocytes, SYBR Green DNA, 72 h; series mostly up to 28.7 µM. The procedure, abridged: as §1
The test system of assay [16] is PC49. The assay is described as above. The following applies: P. falciparum in erythrocytes, SYBR Green DNA, 72 h; series mostly up to 28.7 µM. In short, it runs like this: as §1
Assay [17] concerns TAB109. The description is as above. The following applies: P. falciparum in erythrocytes, SYBR Green DNA, 72 h; series mostly up to 28.7 µM. The procedure, abridged: as §1
Assay [18] relates to TAB165. The assay is described as above. The following applies: P. falciparum in erythrocytes, SYBR Green DNA, 72 h; series mostly up to 28.7 µM. The procedure, abridged:
as §1

The subject of assay [19] is CP247. The description is as above. Conditions: P. falciparum in erythrocytes, SYBR Green DNA, 72 h; series mostly up to 28.7 µM. In short, it runs like this: as §1
In assay [20] the test system is CP266. Described as above. The following applies: P. falciparum in erythrocytes, SYBR Green DNA, 72 h; series mostly up to 28.7 µM. In short, it runs like this:
as §1

Sequence of Luciferin 4-monooxygenase (Photinus pyralis) (P08659 whole entry, looked up): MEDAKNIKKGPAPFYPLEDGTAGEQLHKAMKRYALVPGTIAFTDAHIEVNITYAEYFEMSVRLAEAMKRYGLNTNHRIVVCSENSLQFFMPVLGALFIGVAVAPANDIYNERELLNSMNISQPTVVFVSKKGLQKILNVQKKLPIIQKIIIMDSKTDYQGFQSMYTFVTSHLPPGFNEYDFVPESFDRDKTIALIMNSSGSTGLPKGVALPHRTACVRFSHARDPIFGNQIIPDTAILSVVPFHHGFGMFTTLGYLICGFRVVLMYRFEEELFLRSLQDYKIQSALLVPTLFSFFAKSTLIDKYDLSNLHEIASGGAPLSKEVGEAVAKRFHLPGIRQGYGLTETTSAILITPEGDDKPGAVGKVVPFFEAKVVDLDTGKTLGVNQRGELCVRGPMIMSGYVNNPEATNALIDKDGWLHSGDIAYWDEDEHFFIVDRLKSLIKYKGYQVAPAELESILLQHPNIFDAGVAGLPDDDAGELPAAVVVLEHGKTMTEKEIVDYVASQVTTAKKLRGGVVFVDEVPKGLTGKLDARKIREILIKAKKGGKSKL

As for `COc1ccc2cc1Oc1cc3c(cc1OC)CC[N+](C)(C)C3Cc1ccc(cc1)Oc1c(OC)c(OC)cc3c1C(C2)[N+](C)(C)CC3` (stereo not given), the Potency entry in [1], in assay [2], in [3], in assay [4], in [5] and in assay [6] was “inactive” in each case. Also, the Potency entry in assay [7], in assay [8], in [9], in assay [10], in assay [11] and in [12] was “inactive” each time. The Potency entry in assay [13], in assay [14], in assay [15], in [16], in assay [17] and in assay [18] was “inactive” in each case.
In the case of `O=C(O)c1ccc(N[C@@H]2OC[C@@H](O)[C@@H](O)[C@@H]2O)cc1`, the Potency result in assay [2], in assay [4], in assay [5], in assay [6], in [19] and in [7] was “inactive” throughout. For the same compound, the Potency entry in assay [8], in assay [9], in assay [10], in assay [11], in [12] and in assay [13] was “inactive” throughout. In addition, the Potency entry in [14], in [15], in assay [16], in [17] and in assay [18] was “inactive” each time.
As to `CC[C@@]1(O)CC2CN(CCc3c([nH]c4ccccc34)[C@](C(=O)OC)(c3cc4c(cc3OC)N(C)C3[C@@](O)(C(=O)OC)C(OC(C)=O)[C@]5(CC)C=CCN6CC[C@@]43C65)C2)C1` (stereo not given in full), the Potency result in assay [2] is “inactive”. Moreover, the Potency in assay [3] is 562 nM (active); in [4], 2820 nM (active); in assay [5] it was 3550 nM (active); in [6], 3380 nM (active); in assay [19] it was 1120 nM (active); in assay [7], 794 nM (active). Further, the Potency in assay [9] was 2390 nM (active); in assay [10], 1900 nM (active); in assay [11] it was 4780 nM (active); in assay [12], 2130 nM (active); in [13], 3160 nM (active); in assay [17], 3160 nM (active). The Potency in [18] was 3550 nM (active).
Regarding `CO/N=C(/C(=O)N[C@@H]1C(=O)N2C(C(=O)O)=C(CSc3cnns3)CS[C@H]12)c1csc(N)n1`, the Potency entry in assay [1], in assay [3], in assay [4], in assay [5], in assay [6] and in assay [19] was “inactive” each time. Besides, the Potency result in assay [7], in [8], in assay [9], in assay [10], in assay [11] and in assay [12] was “inactive” each time. For the same compound, the Potency entry in assay [13], in [14], in assay [15], in assay [16] and in assay [18] was “inactive” each time.
Turning to `CCCC(=O)Nc1c(I)cc(I)c(C[C@H](CC)C(=O)O)c1I`, the Potency result in assay [1], in assay [2], in assay [3], in assay [4], in assay [5] and in assay [6] was “inactive” throughout. In addition, the Potency entry in assay [19], in assay [20], in assay [8], in assay [9], in assay [10] and in [11] was “inactive” throughout. In addition, the Potency entry in [12], in assay [13], in [14], in assay [15], in assay [16] and in assay [17] was “inactive” each time. Further, the Potency result in assay [18] was “inactive”.
Take `NC(CSSCC(N)C(=O)O)C(=O)O` (stereo not given): the Potency result in [1], in assay [2], in [3], in assay [4], in [5] and in [6] was “inactive” in each case. Moreover, the Potency entry in assay [19], in assay [7], in assay [20], in assay [8], in assay [9] and in [10] was “inactive” each time. Further, the Potency entry in assay [11], in [12], in assay [13], in [14], in [15] and in [16] was “inactive” throughout. The Potency entry in assay [17] and in [18] was “inactive” each time.
As to `NCCCCC(N)C(=O)O` (stereo not given), the Potency entry in assay [1], in assay [2], in assay [3], in assay [4], in assay [5] and in assay [6] was “inactive” in each case. Besides, the Potency entry in [19], in [7], in assay [20], in assay [8], in assay [10] and in assay [11] was “inactive” in each case. The Potency result in [12], in [13], in assay [14], in [16], in assay [17] and in assay [18] was “inactive” each time.
Consider `C[C@@H](O)[C@@H]1C(=O)N2C(C(=O)O)=C([C@H]3CCCO3)S[C@H]12`, for which the Potency entry in [1], in assay [2], in assay [3], in assay [4], in assay [5] and in assay [6] was “inactive” each time. For the same compound, the Potency entry in assay [19], in assay [7], in assay [20], in assay [8], in assay [9] and in assay [10] was “inactive” throughout. The Potency entry in [11], in [12], in [13], in assay [14], in [15] and in assay [16] was “inactive” in each case. In addition, the Potency entry in assay [17] and in assay [18] was “inactive” in each case.
Turning to `NC(=O)c1ncn(C2OC(CO)C(O)C2O)c1N` (stereo not given), the Potency result in [1], in [2], in assay [3], in [4], in assay [5] and in assay [6] was “inactive” each time. Moreover, the Potency result in assay [19], in assay [7], in [20], in [8], in assay [9] and in assay [11] was “inactive” in each case. Moreover, the Potency entry in assay [12], in assay [13], in [14], in assay [15], in [16] and in assay [17] was “inactive” each time. The Potency entry in [18] was “inactive”.
For `CC1C(=O)C(=O)C=CN1C` (stereo not given), the Potency entry in [1], in assay [2], in assay [4], in assay [5], in [6] and in assay [19] was “inactive” each time. Also, the Potency entry in assay [20], in [8], in [9], in [10], in assay [11] and in assay [12] was “inactive” each time. Further, the Potency entry in assay [13], in [14], in assay [15], in [16], in assay [17] and in [18] was “inactive” in each case.
As to `NC(=O)OC[C@@H]1[C@H](NC(=O)/C(=N/OCC(=O)O)c2csc(N)n2)C(=O)N1S(=O)(=O)O`, the Potency result in assay [1], in assay [2], in assay [3], in assay [4], in [5] and in assay [6] was “inactive” each time. Also, the Potency result in assay [19], in [7], in assay [20], in [8], in assay [9] and in assay [10] was “inactive” in each case. Further, the Potency entry in assay [12], in assay [13], in assay [14], in [15], in assay [16] and in assay [17] was “inactive” each time. Also, in assay [18], the Potency entry was “inactive”.
In the case of `Nc1ncn(C2C[C@H](O)[C@@H](CO)O2)c(=O)n1` (stereo not given in full), the Potency result in [1], in assay [2], in assay [4], in assay [5], in assay [19] and in [7] was “inactive” in each case. The Potency result in assay [8], in assay [10], in [11], in [12], in assay [13] and in assay [14] was “inactive” each time. Besides, the Potency result in assay [15], in [16], in [17] and in [18] was “inactive” each time.

The values are drawn from PubChem BioAssay (NCATS).
